Test results: PubChem BioAssay (NCATS)
Inconclusive results are not listed. Calls of active or inactive are those of the source. Calls follow the shape of the dose curve; as a rule, active = well fitted curve in the direction sought with a large enough effect; inconclusive = small, poorly fitted or top-dose-only effect, or another doubt; inactive = no such curve, though single readings can be large; an effect the other way counts as inactive or inconclusive.

Experiments:
[1] = molecular target: Alpha-galactosidase A (Homo sapiens) (UniProt P06280); test: Counterscreen for Glucocerebrosidase Inhibitors: qHTS Assay for Human alpha-Galactosidase at pH 4.5 (AID 992)
Procedure, shortened: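 Read-out is 4-methylumbelliferone fluorescence (365 nm excitation, 440 nm emission) after a pH 10 NaOH/glycine stop. Reactions held 2 nM enzyme and 80 uM substrate at pH 4.5 for 20 min at room temperature.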

[2] = Cell Viability - LYMP2-011 (AID 969); also: nearly all actives have a fitted effect of over 60% in size; also: potency is read from the fitted curve at half-maximal effect
Procedure, shortened: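 Human lymphoblastoid cells (2500/well) were plated in complete medium, preincubated 5 hr at 37 C, then exposed to compounds for 24 hr at 37 C. Intracellular ATP was read by CellTiter-Glo luminescence, and AC50 came from Hill-equation concentration-response fits.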

[3] = Cell Viability - LYMP2-015 (AID 971); also: nearly all actives have a fitted effect of over 55% in size; also: potency is read from the fitted curve at half-maximal effect
Procedure, shortened: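 Human lymphoblastoid cells (2500/well) in complete medium were preincubated 5 hr at 37 C, then compound-treated 24 hr at 37 C. Intracellular ATP was read by CellTiter-Glo luminescence after 30 min at room temperature; AC50 came from Hill-equation concentration-response fits.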

[4] = Cell Viability - LYMP2-019 (AID 973); also: nearly all actives have a fitted effect of over 55% in size; also: potency is read from the fitted curve at half-maximal effect
Procedure, shortened: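 Human lymphoblastoid cells were seeded at 2500 cells/well, preincubated 5 hr at 37 C, then exposed to compounds for 24 hr at 37 C in complete medium. Intracellular ATP was measured by CellTiter-Glo luminescence; AC50 from Hill fits.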

[5] = Cell Viability - LYMP2-021 (AID 974);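 also: compound exposure lasts 24 hours at 37 °C; nearly all actives have a fitted effect of over 55% in size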; also: potency is read from the fitted curve at half-maximal effect
Procedure, shortened: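 Human lymphoblastoid cells (2500/well) were preincubated 5 hr at 37 C, then exposed to compounds for 24 hr at 37 C in complete medium. Intracellular ATP was read by CellTiter-Glo luminescence; AC50 came from Hill-equation fits of concentration-response data.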

[6] = Cell Viability - LYMP2-023 (AID 975); also: nearly all actives have a fitted effect of over 55% in size; also: potency is read from the fitted curve at half-maximal effect
Procedure, shortened: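 Human lymphoblastoid cells (2500/well) were preincubated 5 hr at 37 C, then exposed to compounds for 24 hr at 37 C in complete medium. Cellular ATP was read by CellTiter-Glo luminescence, and AC50 came from Hill-equation fits.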

[7] = Cell Viability - LYMP2-025 (AID 976); also: potency is read from the fitted curve at half-maximal effect
Procedure, shortened: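 Human lymphoblastoid LYMP2-025 cells (2500/well) were pre-incubated 5 hr at 37 C, then treated with compounds for 24 hr at 37 C in complete medium. Viability was read as intracellular ATP by CellTiter-Glo luminescence; AC50 from Hill fits.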

[8] = Cell Viability - LYMP2-002 (AID 977); also: potency is read from the fitted curve at half-maximal effect
Procedure, shortened: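 Luminescent ATP readout (CellTiter-Glo, 30 min room temperature) after 24 h compound exposure at 37 C of a human lymphoblastoid line, 2500 cells/well. AC50 values derived by standard Hill fitting of qHTS concentration-response data.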

[9] = Cell Viability - LYMP2-006 (AID 978); also: nearly all actives have a fitted effect of over 60% in size; also: potency is read from the fitted curve at half-maximal effect
Procedure, shortened: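 Human lymphoblastoid cells, 2500 per well, were preincubated 5 hr at 37 C, then exposed to compounds for 24 hr at 37 C in complete medium. Viability was read as intracellular ATP by CellTiter-Glo luminescence; AC50 from Hill-equation fits of qHTS concentration-response data.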

[10] = Cell Viability - LYMP2-007 (AID 979);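 also: cells exposed to compound for 24 h before reading; nearly all actives have a fitted effect of over 60% in size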; also: potency is read from the fitted curve at half-maximal effect
Procedure, shortened: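 Human lymphoblastoid cells (2500/well) were plated in complete medium, incubated 5 hr at 37 C, then exposed to compounds for 24 hr at 37 C. Intracellular ATP was read by CellTiter-Glo luminescence after 30 min at room temperature; AC50 from Hill fits.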

[11] = Cell Viability - LYMP2-008 (AID 980); also: nearly all actives have a fitted effect of over 60% in size; also: potency is read from the fitted curve at half-maximal effect
Procedure, shortened: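 Human lymphoblastoid cells (2500/well) were plated, held 5 hr at 37 C, then exposed to compounds for 24 hr at 37 C in complete medium. Intracellular ATP was read by CellTiter-Glo luminescence; AC50 from Hill-fitted concentration-response.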

[12] = Cell Viability - LYMP2-012 (AID 982); also: potency is read from the fitted curve at half-maximal effect
[13] = Cell Viability - LYMP2-014 (AID 983); also: nearly all actives have a fitted effect of over 50% in size; also: potency is read from the fitted curve at half-maximal effect
Procedure, shortened: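 Human lymphoblastoid cells (2500/well) were pre-incubated 5 hr at 37 C, then exposed to compounds in complete medium for 24 hr at 37 C. Intracellular ATP was read by CellTiter-Glo luminescence after 30 min at room temperature; AC50 from Hill fits.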

[14] = Cell Viability - LYMP2-016 (AID 984); also: nearly all actives have a fitted effect of over 55% in size; also: potency is read from the fitted curve at half-maximal effect
Procedure, shortened: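 Human lymphoblastoid cells (LYMP2-016), 2500/well in complete medium, preincubated 5 hr at 37 C, then compound-treated 24 hr at 37 C. Intracellular ATP read by CellTiter-Glo luminescence after 30 min at room temperature; AC50 from Hill-equation concentration-response fits.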

[15] = Cell Viability - LYMP2-018 (AID 985);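 also: compound exposure lasted 24 hr at 37 °C; nearly all actives have a fitted effect of over 50% in size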; also: potency is read from the fitted curve at half-maximal effect
Procedure, shortened: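 Human lymphoblastoid cells (2500/well) were pre-incubated 5 hr at 37 C, then exposed to compounds for 24 hr at 37 C in complete medium. Viability was read as intracellular ATP by CellTiter-Glo luminescence; AC50 values came from Hill-equation fits.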

[16] = Cell Viability - LYMP2-020 (AID 986); also: nearly all actives have a fitted effect of over 55% in size; also: potency is read from the fitted curve at half-maximal effect
Procedure, shortened: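 Human lymphoblastoid cells, 2500/well, were pre-incubated 5 hr at 37 C, then exposed to compounds for 24 hr at 37 C in complete medium. Intracellular ATP was read by CellTiter-Glo luminescence, and AC50 was derived by Hill fitting of concentration-response data.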

[17] = Cell Viability - LYMP2-022 (AID 987); also: nearly all actives have a fitted effect of over 55% in size; also: potency is read from the fitted curve at half-maximal effect
Procedure, shortened: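 Human lymphoblastoid cells, 2500/well, preincubated 5 hr at 37 C, then exposed to compounds over a concentration range for 24 hr at 37 C in complete medium. Viability read as intracellular ATP by CellTiter-Glo luminescence after 30 min at room temperature; AC50 from Hill fits.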

[18] = Cell Viability - LYMP2-024 (AID 988); also: nearly all actives have a fitted effect of over 60% in size; also: potency is read from the fitted curve at half-maximal effect
Procedure, shortened: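 Human lymphoblastoid cells (2500/well) in complete medium were preincubated 5 hr at 37 C, then exposed to compounds for 24 hr at 37 C. Intracellular ATP was read by CellTiter-Glo luminescence; AC50 from Hill-equation fits of concentration-response data.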

[19] = Cell Viability - LYMP2-026 (AID 989); also: nearly all actives have a fitted effect of over 50% in size; also: potency is read from the fitted curve at half-maximal effect
Procedure, shortened: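 Human lymphoblastoid cells (2500/well) in complete medium were preincubated 5 hr at 37 C, then exposed to compounds for 24 hr at 37 C. Cellular ATP was read by CellTiter-Glo luminescence; AC50 from Hill-equation fits of concentration-response data.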

[20] = Cell Viability - LYMP1-002 - Assay at 24 hr (AID 993); also: potency is read from the fitted curve at half-maximal effect
Procedure, shortened: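 Human lymphoblastoid LYMP1-002 cells, 2500/well in complete medium, were treated with compounds for 24 h at 37 C; intracellular ATP was read by CellTiter-Glo luminescence. AC50 values came from Hill-equation fits of qHTS concentration-response data.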

Measured: Potency

Alpha-galactosidase A (Homo sapiens), sequence (P06280 whole entry, looked up): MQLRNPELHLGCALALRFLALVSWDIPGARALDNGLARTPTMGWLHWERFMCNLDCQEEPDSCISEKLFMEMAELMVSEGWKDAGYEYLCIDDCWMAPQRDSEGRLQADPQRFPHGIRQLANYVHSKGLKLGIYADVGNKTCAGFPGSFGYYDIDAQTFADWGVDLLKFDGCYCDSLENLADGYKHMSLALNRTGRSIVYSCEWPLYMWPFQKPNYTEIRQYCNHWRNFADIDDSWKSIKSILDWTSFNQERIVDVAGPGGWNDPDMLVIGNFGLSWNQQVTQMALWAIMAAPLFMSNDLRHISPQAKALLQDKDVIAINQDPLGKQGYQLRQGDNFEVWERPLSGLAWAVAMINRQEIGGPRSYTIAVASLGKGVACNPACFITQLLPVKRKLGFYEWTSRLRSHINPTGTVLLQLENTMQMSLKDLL

COc1ccccc1N1CCN(CCN2C(=O)CC3(CCCC3)CC2=O)CC1
inactive: [1]

Nc1c2ccccc2nc2ccccc12
active: [2] 12.6 µM | [3] 10 µM | [4] 10 µM | [5] 12.6 µM | [6] 12.6 µM | [7] 12.6 µM | [8] 7.94 µM | [9] 20 µM | [10] 15.8 µM | [11] 12.6 µM | [12] 10 µM | [13] 10 µM | [14] 10 µM | [15] 12.6 µM | [16] 10 µM | [17] 12.6 µM | [18] 12.6 µM | [19] 15.8 µM | [20] 20 µM

NC(N)=NCCCCN=C(N)N
inactive: [1]

Nc1cccc2c(N)cccc12
not listed: [1]
inactive: all other assays above

Oc1ccccc1
not listed: [1]
inactive: all other assays above

c1ccc2occc2c1
not listed: [1]
inactive: all other assays above

Nc1ccc(O)cc1
active: [2] 39.8 µM | [3] 31.6 µM | [4] 39.8 µM | [5] 31.6 µM | [6] 50.1 µM | [8] 39.8 µM | [9] 50.1 µM | [10] 31.6 µM | [11] 39.8 µM | [12] 31.6 µM | [13] 39.8 µM | [14] 50.1 µM | [15] 39.8 µM | [16] 31.6 µM | [17] 25.1 µM | [18] 25.1 µM | [19] 50.1 µM | [20] 39.8 µM

COc1cc(C=O)ccc1O
not listed: [1]
inactive: all other assays above

C[N+](C)(C)CCO
inactive: [1]

C1=CC2C3C=CC(C3)C2C1 (configuration not stated)
not listed: [1]
inactive: all other assays above

Cc1cc(C(C)(C)C)c(O)c(C(C)(C)C)c1
not listed: [1]
inactive: all other assays above

CC(C)C(C)(C)C(C)(C)C(C)(C)S
not listed: [1]
inactive: all other assays above

OCc1c[nH]c2ccccc12
not listed: [1]
inactive: all other assays above
